For some of these results: Measured potencies and affinities stand elsewhere.
Experiments:
Parameters in all cases: scale not given: direction of the effect not stated beside the values
[1] = target: Protein translocase subunit SecA (Escherichia coli (strain K12)) (UniProt P10408); assay: Assay to Identify E. coli SecA ATPase Inhibitors; format: functional; conditions: 30 µM
[2] = target: T1, Ubiquitin-activating enzyme e1, putative (Leishmania donovani (strain BPK282A1)) (UniProt E9BSI1); assay: Leishmania donovani Ubiquitin Activating Enzyme (LdE1); format: functional; conditions: 30 µM
T1 sequence (whole entry): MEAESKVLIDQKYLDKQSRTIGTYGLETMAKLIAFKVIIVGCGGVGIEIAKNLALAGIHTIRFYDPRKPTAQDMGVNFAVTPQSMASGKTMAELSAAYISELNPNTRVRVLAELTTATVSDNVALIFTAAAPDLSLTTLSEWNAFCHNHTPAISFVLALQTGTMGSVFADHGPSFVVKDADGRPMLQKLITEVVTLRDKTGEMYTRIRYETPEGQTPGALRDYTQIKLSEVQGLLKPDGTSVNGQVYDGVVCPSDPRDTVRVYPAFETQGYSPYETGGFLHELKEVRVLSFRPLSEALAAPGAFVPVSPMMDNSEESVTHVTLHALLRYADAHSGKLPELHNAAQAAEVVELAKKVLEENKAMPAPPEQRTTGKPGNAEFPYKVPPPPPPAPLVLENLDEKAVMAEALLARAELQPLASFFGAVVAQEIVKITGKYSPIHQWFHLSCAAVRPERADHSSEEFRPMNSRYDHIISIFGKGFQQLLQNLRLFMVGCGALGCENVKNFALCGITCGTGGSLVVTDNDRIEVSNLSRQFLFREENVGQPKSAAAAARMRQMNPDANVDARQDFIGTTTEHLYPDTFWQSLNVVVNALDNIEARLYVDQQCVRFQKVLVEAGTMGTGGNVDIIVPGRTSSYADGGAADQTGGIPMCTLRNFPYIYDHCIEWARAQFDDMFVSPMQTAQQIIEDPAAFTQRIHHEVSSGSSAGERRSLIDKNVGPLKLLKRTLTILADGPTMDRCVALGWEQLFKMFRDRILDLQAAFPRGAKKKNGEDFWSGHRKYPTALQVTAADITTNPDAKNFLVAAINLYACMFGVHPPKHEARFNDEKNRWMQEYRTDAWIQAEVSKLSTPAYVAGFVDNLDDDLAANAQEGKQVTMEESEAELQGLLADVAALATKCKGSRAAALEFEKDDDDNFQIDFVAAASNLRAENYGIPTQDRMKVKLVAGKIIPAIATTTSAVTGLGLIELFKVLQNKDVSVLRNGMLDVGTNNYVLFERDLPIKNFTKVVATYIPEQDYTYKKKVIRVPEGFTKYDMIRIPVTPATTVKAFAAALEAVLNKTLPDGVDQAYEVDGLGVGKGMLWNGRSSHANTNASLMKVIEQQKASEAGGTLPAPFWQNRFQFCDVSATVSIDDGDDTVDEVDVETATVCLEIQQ

[3] = target: AMP-activated protein kinase, AMPK (Homo sapiens) (UniProt P54646+O43741+P54619+Q9UGJ0+Q9Y478+Q13131+Q9UGI9); assay: AMP-dependent Kinase enzyme assay. An in vitro enzyme assay that detects ADP turnover that is directly proportional to AMPK activity. This uses naive AMPK that is activated during the assay with MK-8722; format: functional; conditions: 30 µM
[4] = target: Sialic acid-binding Ig-like lectin 9 (Homo sapiens) (UniProt Q9Y336); assay: Hs-Siglec9 ALPHAscreen SOP 20170721; conditions: 10 µM
Trypanosoma cruzi = assay: Trypanosoma cruzi phosphomannomutase and mannose-1-phosphate guanylyltransferase assay; format: functional; conditions: 10 µM
[5] = target: T2, Arginase-2, mitochondrial (Homo sapiens) (UniProt P78540); assay: in vitro enzyme assay to detect the production of urea directly proportional to the activity of Arginase II; format: functional; conditions: 33.3 µM; note: in the data most compounds retested in dose-response had high values
T2 sequence (whole entry): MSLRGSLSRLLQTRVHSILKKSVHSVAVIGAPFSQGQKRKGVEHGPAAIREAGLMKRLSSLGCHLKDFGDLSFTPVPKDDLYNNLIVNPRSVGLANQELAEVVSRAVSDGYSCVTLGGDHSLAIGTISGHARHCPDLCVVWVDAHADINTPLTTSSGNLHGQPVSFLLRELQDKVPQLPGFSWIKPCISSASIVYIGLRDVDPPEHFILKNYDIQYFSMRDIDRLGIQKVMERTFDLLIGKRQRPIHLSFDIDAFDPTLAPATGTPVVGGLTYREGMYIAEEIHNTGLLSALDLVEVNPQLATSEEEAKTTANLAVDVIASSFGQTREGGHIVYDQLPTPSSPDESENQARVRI

[6] = target: T3, Proteasome subunit beta (Trypanosoma cruzi) (UniProt O96673); assay: Trypanosoma cruzi proteasome chymotrypsin-like activity (TcProtChymo) assay.; note: in the data most compounds retested in dose-response had high values; format: functional; conditions: 9.37 µM
T3 sequence (whole entry): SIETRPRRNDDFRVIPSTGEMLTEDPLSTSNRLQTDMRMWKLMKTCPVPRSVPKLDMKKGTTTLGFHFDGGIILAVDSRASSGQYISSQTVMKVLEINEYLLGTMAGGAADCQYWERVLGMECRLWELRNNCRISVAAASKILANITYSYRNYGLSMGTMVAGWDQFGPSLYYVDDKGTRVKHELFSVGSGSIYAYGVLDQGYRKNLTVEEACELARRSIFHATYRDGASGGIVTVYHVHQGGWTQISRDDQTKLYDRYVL

Homo sapiens = species: Homo sapiens; assay: To identify inhibition of the IFN signalling (Jak-Stat) pathway via expression of an eGFP reporter gene under the control of an IFN-stimulated response element (ISRE) containing MxA promoter.; format: functional; conditions: 30 µM
[7] = target: T4, Tyrosyl-tRNA synthetase, putative (Trypanosoma cruzi (strain CL Brener)) (UniProt Q4DSP6); assay: Trypanosoma cruzi tyrosyl tRNA synthetase (TcYRS) _High Tyrosine SOP; format: functional; conditions: 30 µM; note: in the data most compounds retested in dose-response had high values
T4 sequence (whole entry): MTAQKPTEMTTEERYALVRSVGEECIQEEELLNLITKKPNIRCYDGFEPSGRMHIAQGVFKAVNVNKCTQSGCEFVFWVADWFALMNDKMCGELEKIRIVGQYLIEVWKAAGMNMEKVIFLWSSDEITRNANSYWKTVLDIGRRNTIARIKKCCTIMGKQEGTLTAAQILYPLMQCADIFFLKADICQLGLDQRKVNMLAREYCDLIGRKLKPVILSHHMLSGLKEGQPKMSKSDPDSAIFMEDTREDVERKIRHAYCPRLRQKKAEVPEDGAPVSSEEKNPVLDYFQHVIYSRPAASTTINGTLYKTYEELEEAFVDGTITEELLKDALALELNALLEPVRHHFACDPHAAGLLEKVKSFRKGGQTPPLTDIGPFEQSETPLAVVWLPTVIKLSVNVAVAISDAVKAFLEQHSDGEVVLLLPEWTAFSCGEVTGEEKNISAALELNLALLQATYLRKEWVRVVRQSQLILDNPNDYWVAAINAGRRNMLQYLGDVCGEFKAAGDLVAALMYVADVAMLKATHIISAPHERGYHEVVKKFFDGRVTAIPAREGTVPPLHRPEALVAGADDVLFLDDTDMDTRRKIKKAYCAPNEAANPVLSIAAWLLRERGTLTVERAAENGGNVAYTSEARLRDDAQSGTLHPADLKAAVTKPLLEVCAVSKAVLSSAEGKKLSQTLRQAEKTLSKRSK

[8] = target: T4, Tyrosyl-tRNA synthetase, putative (Trypanosoma cruzi (strain CL Brener)); assay: Trypanosoma cruzi tyrosyl tRNA synthetase (TcYRS) SOP; format: functional; conditions: 30 µM
[9] = target: Chromo domain-containing protein 1 (Saccharomyces cerevisiae (strain ATCC 204508 / S288c) (Baker's yeast)) (UniProt P32657); assay: ScCHD-1 Enzyme Inhibition Assay; format: functional; conditions: 30 µM; note: in the data most compounds retested in dose-response had high values
Chromo domain-containing protein 1 (Saccharomyces cerevisiae (strain ATCC 204508 / S288c) (Baker's yeast)), sequence (P32657 whole entry, the tested form may be a part): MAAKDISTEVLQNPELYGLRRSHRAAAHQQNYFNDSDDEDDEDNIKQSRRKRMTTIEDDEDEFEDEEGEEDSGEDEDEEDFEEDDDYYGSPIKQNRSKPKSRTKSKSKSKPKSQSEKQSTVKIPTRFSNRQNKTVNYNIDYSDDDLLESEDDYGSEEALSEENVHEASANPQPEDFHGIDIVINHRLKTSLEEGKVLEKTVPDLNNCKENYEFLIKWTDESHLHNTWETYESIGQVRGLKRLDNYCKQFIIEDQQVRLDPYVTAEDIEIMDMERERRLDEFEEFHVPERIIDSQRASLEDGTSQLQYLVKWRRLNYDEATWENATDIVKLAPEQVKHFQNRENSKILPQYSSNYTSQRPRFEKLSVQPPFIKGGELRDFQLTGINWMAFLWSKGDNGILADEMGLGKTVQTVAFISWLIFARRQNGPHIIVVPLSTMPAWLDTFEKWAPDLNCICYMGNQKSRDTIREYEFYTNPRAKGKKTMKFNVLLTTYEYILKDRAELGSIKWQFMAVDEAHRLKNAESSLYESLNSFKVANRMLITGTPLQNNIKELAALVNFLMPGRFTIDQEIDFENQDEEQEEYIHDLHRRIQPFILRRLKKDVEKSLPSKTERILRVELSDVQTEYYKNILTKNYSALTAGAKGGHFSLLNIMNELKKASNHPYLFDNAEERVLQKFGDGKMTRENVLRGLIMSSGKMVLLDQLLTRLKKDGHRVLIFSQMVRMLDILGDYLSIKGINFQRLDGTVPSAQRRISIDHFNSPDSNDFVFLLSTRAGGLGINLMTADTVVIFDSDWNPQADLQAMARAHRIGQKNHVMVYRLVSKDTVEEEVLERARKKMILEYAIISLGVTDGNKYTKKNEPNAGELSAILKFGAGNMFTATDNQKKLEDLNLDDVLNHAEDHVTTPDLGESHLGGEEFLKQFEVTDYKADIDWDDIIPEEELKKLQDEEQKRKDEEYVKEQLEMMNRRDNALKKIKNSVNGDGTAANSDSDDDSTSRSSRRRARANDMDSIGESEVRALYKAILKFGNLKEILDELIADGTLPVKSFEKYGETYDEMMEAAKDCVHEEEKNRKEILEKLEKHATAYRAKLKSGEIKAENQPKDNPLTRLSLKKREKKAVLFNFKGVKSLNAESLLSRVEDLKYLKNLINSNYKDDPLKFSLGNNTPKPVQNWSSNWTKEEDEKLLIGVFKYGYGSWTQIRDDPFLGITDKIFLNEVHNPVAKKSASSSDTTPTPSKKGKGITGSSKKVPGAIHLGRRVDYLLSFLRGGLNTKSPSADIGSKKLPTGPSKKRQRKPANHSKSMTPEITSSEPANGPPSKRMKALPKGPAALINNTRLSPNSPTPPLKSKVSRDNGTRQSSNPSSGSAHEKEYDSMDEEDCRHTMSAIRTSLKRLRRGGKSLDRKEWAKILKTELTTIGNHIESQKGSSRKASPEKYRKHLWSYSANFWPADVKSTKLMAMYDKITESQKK

Protein translocase subunit SecA (Escherichia coli (strain K12)), sequence (P10408 whole entry): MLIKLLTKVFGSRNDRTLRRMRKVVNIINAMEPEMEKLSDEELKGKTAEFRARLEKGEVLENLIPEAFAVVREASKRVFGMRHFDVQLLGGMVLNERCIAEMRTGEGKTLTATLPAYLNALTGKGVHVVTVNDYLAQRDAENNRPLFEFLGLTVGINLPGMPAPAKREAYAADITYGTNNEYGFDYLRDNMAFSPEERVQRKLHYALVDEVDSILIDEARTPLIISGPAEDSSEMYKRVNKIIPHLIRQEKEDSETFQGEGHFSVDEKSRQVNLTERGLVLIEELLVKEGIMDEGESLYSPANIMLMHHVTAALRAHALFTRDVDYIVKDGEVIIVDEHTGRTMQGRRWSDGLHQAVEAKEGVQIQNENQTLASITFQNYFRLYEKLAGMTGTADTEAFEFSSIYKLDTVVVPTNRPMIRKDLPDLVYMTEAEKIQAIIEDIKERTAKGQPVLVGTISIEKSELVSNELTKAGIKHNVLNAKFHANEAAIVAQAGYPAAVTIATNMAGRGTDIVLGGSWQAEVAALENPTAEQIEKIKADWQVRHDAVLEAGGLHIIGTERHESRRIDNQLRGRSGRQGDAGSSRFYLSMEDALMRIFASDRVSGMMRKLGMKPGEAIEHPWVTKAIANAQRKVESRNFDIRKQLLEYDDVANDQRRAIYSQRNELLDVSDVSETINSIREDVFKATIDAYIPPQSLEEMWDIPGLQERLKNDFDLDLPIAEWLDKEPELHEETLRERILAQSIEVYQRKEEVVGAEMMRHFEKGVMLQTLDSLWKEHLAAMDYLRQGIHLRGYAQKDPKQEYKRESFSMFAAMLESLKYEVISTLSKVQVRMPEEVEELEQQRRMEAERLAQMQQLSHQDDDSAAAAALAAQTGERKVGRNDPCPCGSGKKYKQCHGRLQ
Sialic acid-binding Ig-like lectin 9 (Homo sapiens), sequence (Q9Y336 whole entry): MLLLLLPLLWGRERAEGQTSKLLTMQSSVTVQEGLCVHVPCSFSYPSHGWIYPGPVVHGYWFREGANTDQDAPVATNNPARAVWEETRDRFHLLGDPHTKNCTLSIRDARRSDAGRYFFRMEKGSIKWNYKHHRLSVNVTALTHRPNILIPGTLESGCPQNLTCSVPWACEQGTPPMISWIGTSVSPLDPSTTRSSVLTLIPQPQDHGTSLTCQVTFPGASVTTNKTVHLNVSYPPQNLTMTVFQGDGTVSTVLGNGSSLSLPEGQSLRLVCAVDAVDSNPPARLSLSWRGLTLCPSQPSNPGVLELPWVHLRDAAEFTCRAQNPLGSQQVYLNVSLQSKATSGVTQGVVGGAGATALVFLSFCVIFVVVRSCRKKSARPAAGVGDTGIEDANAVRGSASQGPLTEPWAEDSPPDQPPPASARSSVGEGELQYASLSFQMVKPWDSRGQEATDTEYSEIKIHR

Row | SMILES | Percent Effect [1] | Percent Effect [2] | Percent Effect [3] | Percent Effect [4] | Percent Effect (Trypanosoma cruzi) | Percent Effect [5] | Percent Effect [6] | Percent Effect (Homo sapiens) | Percent Effect [7] | Percent Effect [8] | Percent Effect [9]
1 | CN1CCC(C(=O)NCc2nncn2-c2ccccc2)CC1=O (configuration not stated) | -2.63% | 5.41% | -5.14% | 5.74% | -3.87% | -2% | 0% | 13.5% | 4.43% | 1.24% | -2.07%
2 | CN(CCC(F)(F)F)C(=O)C1CCCN1C(=O)OC(C)(C)C (configuration not stated) | -3.42% | 2.74% | 0.924% | -4.88% | 2.15% | 2.27% | -2.31% | -3.94% | 3.23% | 2.5% | -0.543%
3 | c1cc(CNCc2ccnc(N3CCOCC3)c2)c2c(c1)OCCO2 | -3.35% | 5.41% | -12.3% | 26.3% | 8.31% | 15.1% | 6.27% | 15.7% | 1.07% | 16.1% | -5.85%
4 | O=C(CCc1ccc(=O)[nH]n1)N1CCCC(COc2ccc(F)cc2)C1 (configuration not stated) | -2.1% | 1.39% | -1.82% | -3.84% | 1.85% | 2.65% | 16.3% | 5.9% | 6.32% | 12.8% | -1.89%
5 | CC(C)(C)c1n[nH]c(C2CN(C(=O)c3cc(C4CC4)on3)CCO2)n1 (configuration not stated) | -2.82% | 7.89% | 1.22% | -5.79% | 5.55% | -8.28% | -4.7% | 0.97% | 1.06% | 5.2% | -10.8%
6 | CC(=O)N(Cc1noc(C)n1)C1CCN(Cc2cc(C)on2)C1 (configuration not stated) | -2.56% | 18.2% | 1.37% | -5.63% | 0.0979% | -1.05% | 18.5% | 12.2% | 10.5% | 30.6% | -15%
7 | O=C(NC1CC1)[C@H]1C[C@H]2OCC[C@H]2N(CC2CCOCC2)C1 | -7.27% | 0% | 1.56% | 2.95% | -3.28% | -51.1% | 7.18% | 3.71% | 5.21% | -2.5% | 319%
8 | O=C(CSc1ccncc1)N1C[C@H]2CC[C@@H]1CN(Cc1cccnc1)C2 | -4.31% | 16.4% | 10.6% | 8.46% | 7.05% | 2.27% | 6.74% | 9.78% | 5.38% | 15% | -4%
9 | Cc1ccc(C)n1-c1ccc(C(=O)NCCNc2ncccn2)cc1 | -1.31% | 7.89% | -10.7% | -3.65% | 3.46% | -6.83% | 15% | -6.26% | 9.36% | 18.5% | 0.738%
10 | CC(C)CS(=O)(=O)N1C[C@H]2C[C@H](C(=O)NCc3ccccc3)[C@@H](C1)O2 | 1.12% | 9.33% | 4.22% | -2.68% | -10% | 0.88% | 13.3% | 2.72% | 3.17% | 2.56% | -5.74%
11 | O=C([C@@H]1C[C@@H]2CCN(CCc3ccccc3)C[C@H]2O1)N1CCCC1 | 1.08% | 8% | 15% | -9.77% | -7.09% | 8.62% | 14.7% | -9.49% | 4.25% | 8.97% | 0.575%
12 | Cc1cc(NC(=O)CN2CCn3c(nnc3C(C)C)C2)no1 | -2.36% | 7.79% | 2.84% | -23.1% | 2.25% | -5.26% | 16.6% | 25.4% | 5.71% | 25.9% | -21.2%
13 | CN1N=C(C(=O)Nc2cc(F)ccc2OCC2CCCO2)CCC1=O (configuration not stated) | -1.5% | -5.2% | 12% | 2.24% | 7.3% | -6.41% | 6.25% | -6.34% | 1.94% | 2.44% | -8.4%
14 | CO[C@H]1CCN(S(=O)(=O)c2cn(C)cn2)[C@H]1Cc1cccnc1 | -3.74% | 8% | -3.32% | -5.55% | 6.37% | -49.6% | 7.86% | -0.203% | 3.12% | 15% | -9.19%
15 | Cc1cnc(CN2CCOC(Cn3nc(C)nc3C)C2)cn1 (configuration not stated) | -1.64% | 17.7% | -6.35% | 2.13% | 4.82% | 3.42% | 15.8% | -21.9% | 6.4% | 24.1% | -3.57%
16 | COc1c(CNCCNC(=O)c2ccc(C)cc2)c(C)nn1C | -5.75% | 13.5% | -5.83% | 19.1% | 6.96% | -2.4% | 5.57% | -9.3% | 7.92% | 28.1% | -7.35%
17 | Cc1ccc(C)c(NC(=O)N(C)Cc2cnn(C)c2)c1 | -3.08% | 21.6% | -1.59% | -5.73% | -5.94% | -0.401% | 11.3% | 20.3% | 7.39% | 16.1% | -4.13%
